Data from PubChem BioAssay (NCI).
The panel holds about 83,000 compounds, 20% with a hit somewhere; the sample as a whole holds those more often.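 The test compound was applied at a single concentration to cells in 96-well plates for 48 hours, and percent growth was recorded.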 Values without a mark were called inactive. Calls of active or inactive are those of the source. The calls were made as follows: active = growth percent below 10; inactive = the rest.

Columns and labels:
Assay in all cases: NCI-60 one-dose screen, 48 h (100 = growth as untreated, 0 = no growth, -100 = all killed)
[1] = tested on: NCI-H23 lung; conditions: 10 µM unless noted
[2] = tested on: NCI-H226 lung; conditions: 10 µM unless noted
[3] = tested on: NCI-H322M lung; conditions: 10 µM unless noted
[4] = tested on: HOP-62 NSCLC; conditions: 10 µM unless noted
[5] = tested on: NCI-H460 lung; conditions: 10 µM unless noted
[6] = tested on: NCI-H522 lung; conditions: 10 µM unless noted
[7] = tested on: 786-0 renal; conditions: 10 µM unless noted
[8] = tested on: COLO 205 colon; conditions: 10 µM unless noted
[9] = tested on: DU-145 prostate; conditions: 10 µM unless noted
[10] = tested on: K-562 leukemia; conditions: 10 µM unless noted
[11] = tested on: MALME-3M melanoma; conditions: 10 µM unless noted
[12] = tested on: MDA-MB-231 breast; conditions: 10 µM unless noted
[13] = tested on: RXF 393 renal; conditions: 10 µM unless noted
[14] = tested on: SF-268 CNS; conditions: 10 µM unless noted
[15] = tested on: SF-295 CNS; conditions: 10 µM unless noted
[16] = tested on: SF-539 CNS; conditions: 10 µM unless noted
[17] = tested on: UACC-257 melanoma; conditions: 10 µM unless noted
[18] = tested on: M14 melanoma; conditions: 10 µM unless noted
[19] = tested on: A549/ATCC NSCLC; conditions: 10 µM unless noted
[20] = tested on: HOP-92 NSCLC; conditions: 10 µM

| SMILES | growth [1] | growth [2] | growth [3] | growth [4] | growth [5] | growth [6] | growth [7] | growth [8] | growth [9] | growth [10] | growth [11] | growth [12] | growth [13] | growth [14] | growth [15] | growth [16] | growth [17] | growth [18] | growth [19] | growth [20] |
| --- | --- | --- | --- | --- | --- | --- | --- | --- | --- | --- | --- | --- | --- | --- | --- | --- | --- | --- | --- | --- |
| COc1cc2oc(-c3cccc(C(=O)N[C@@H](CC(C)C)C(=O)OC(C)(C)C)c3)cc(=O)c2c(OC)c1OC | 60.6% | 72.6% | 90.4% | 43.4% | 37.8% | 83.1% | 67.9% | 92.8% | 72.8% | 36.7% | 96.3% | 72.1% | 86.2% | 83.8% | 52.3% | 88.6% | 112% | 93.7% | – | – |
| O=C(Nc1nc2ccc([N+](=O)[O-])cc2s1)Nc1ccccc1Br | 9.86% (active) | 38.4% | 27.6% | 91.2% | 27.4% | – | 70% | 55.3% | 46.5% | 20.7% | 14.6% | 72.7% | 62.2% | 38.3% | 38.1% | 39.9% | 30.4% | 54.5% | 49.4% | – |
| COc1ccc2[nH]cc(/C=N/Nc3nc4ccccc4s3)c2c1 | 67.6% | 75.6% | 79.2% | 62.9% | 32.1% | – | 52.9% | 80.4% | 60.3% | 24.3% | 98.4% | 67.2% | 60.8% | 55.9% | 58.5% | 70.5% | 81.9% | – | 52.4% | – |
| CCO/C=N/C1=C(C#N)C(c2ccc(F)cc2)c2sc3c(CC)cccc3c2O1 (configuration not stated) | 28.3% | 51.6% | 42.6% | 48.6% | 3.42% (active) | – | 26.3% | 12.6% | 19.3% | 8.58% (active) | – | 29.7% | -20.6% (active) | 47.5% | -6.92% (active) | -12.7% (active) | 69.5% | – | 24.6% | – |
| O=S(=O)(Nc1cccc2ccccc12)c1ccc(-c2cnc(C3CC3)o2)cc1 | 23.2% | 64.6% | 40.4% | 39.3% | 11.2% | – | 50.2% | 9.76% (active) | 15.3% | 8.55% (active) | 61.4% | 27.6% | 7.94% (active) | 55.5% | 0.665% (active) | 7.47% (active) | 69% | 14.5% | 27.2% | – |
| Cc1ccc(S(=O)(=O)NCCNc2nc(Nc3ccc(N4CCN(C)CC4)cc3)nc3ccsc23)cc1 | 100% | 104% | 110% | 112% | 96.4% | 109% | 91.3% | 113% | 102% | 0.196% (active) | 117% | 109% | 70% | 74.9% | 98.2% | 94.9% | 107% | 106% | – | – |
| O=C(CCn1cc[n+](CC(=O)c2ccc(-c3ccccc3)cc2)c1)Nc1cccc2cccnc12 | 81.1% | 83.3% | 92.2% | 102% | 91.9% | – | 97.7% | 72.8% | 90.9% | 45.9% | – | 65.1% | 90.5% | 72.2% | 100% | 80.8% | 40.9% | 82.3% | 94.4% | – |
| Nc1ccccc1NC(=O)c1ccc(NC(=O)C/C=C/c2cccnc2)cn1 | 22.7% | 25.1% | 35.9% | – | 31.6% | 0.109% (active) | 31.9% | -21.9% (active) | 6.29% (active) | 15.7% | 15.6% | 41.6% | -35.5% (active) | 28.3% | 21.8% | 9.41% (active) | 14.5% | – | 33.5% | -7.8% (active) |
| Cc1nn(-c2ccccc2)c2ncnc(N/N=C/c3ccccc3O)c12 | 14.3% | 14.8% | 14.1% | 10.2% | 6.19% (active) | 23.1% | 11% | 10.5% | 21% | 15% | – | 29.7% | -20.4% (active) | 8.32% (active) | 7.98% (active) | -1.39% (active) | 9.8% (active) | 0.329% (active) | – | – |
| CC/C(=C/c1c(O)cccc1OC)c1ccc2c(OC)cccc2[o+]1 | 98.9% | 99% | 101% | – | 103% | 93.2% | 101% | 110% | 112% | 96.6% | 105% | 102% | – | 100% | 98.5% | 98.5% | 101% | – | 102% | 110% |
| COc1ccc(/C=N/NC(=O)c2cn(C3CC3)c3c(OC)c(N4CC5CCCNC5C4)c(F)cc3c2=O)cc1 (configuration not stated) | 85.7% | 99% | 89.7% | – | 92% | 102% | 84.2% | 95.1% | 93.6% | 7.92% (active) | 90.4% | 81.1% | – | 83.6% | 103% | 35.5% | 106% | – | 98.5% | 74.5% |
| O=S(=O)(Oc1ccc(-c2nnc(Nc3ccccc3)s2)cc1)C(F)(F)C(F)(F)C(F)(F)C(F)(F)C(F)(F)C(F)(F)F | 100% | 99.6% | – | 103% | 103% | 95.9% | 108% | 104% | 107% | 94.4% | 108% | 86.9% | 102% | 100% | 105% | 97.7% | 96.8% | – | 101% | 101% |
| C=CC(=O)N1CCC=C(c2cc3c(N[C@H](C)c4ccccc4)ncnc3[nH]2)C1 | 83.3% | 58.5% | 31% | – | 98% | – | 43.6% | 96% | 42.9% | 37% | 101% | 44.4% | -17% (active) | 60.1% | 72% | 74.6% | 87.4% | 85.9% | 52.1% | 38% |
| C=C(C=O)[C@@H]1CC[C@]2(COC(C)=O)CC[C@]3(C)C(CC[C@@H]4[C@@]5(C)CC[C@H](OC(C)=O)C(C)(C)[C@@H]5CC[C@]43C)[C@@H]12 (some centres not stated) | -22.4% (active) | -55.5% (active) | – | 80.6% | -23.2% (active) | -35.5% (active) | 2.99% (active) | -8.44% (active) | -53% (active) | 2.89% (active) | -64.7% (active) | -32.2% (active) | – | 6.02% (active) | 0.392% (active) | -50.2% (active) | -17.2% (active) | – | 36.5% | -78.8% (active) |
| CC(C)(C)c1ccc(C(=O)Nc2sc3c(c2C(N)=O)CCC(O)C3)cc1 (configuration not stated) | 66.5% | 68.7% | 58.1% | – | 17% | 31.2% | 15.4% | 6.84% (active) | 58.6% | 6.74% (active) | – | 65.6% | 44.5% | 63.2% | -1.38% (active) | 23.3% | 36.8% | -3.35% (active) | 39.6% | – |
| O=C(Nc1nonc1-c1ccccc1)c1ccc(C(F)(F)F)cc1 | 72.6% | 89.4% | 86.9% | – | 47.6% | 82.7% | 90.4% | 119% | 92.5% | 70% | 68.5% | 85.1% | 90.3% | 81.6% | 59.7% | 95.9% | 77.8% | 71.1% | 87.3% | – |
| CN1CCN(Cc2ccc(NC(=O)c3cncc(C#Cc4cnc5ccc(NCCCO)nn45)c3)cc2C(F)(F)F)CC1 | -52% (active) | -10.1% (active) | 3.42% (active) | – | -85.6% (active) | -77.2% (active) | -58.9% (active) | -78% (active) | -16.5% (active) | 0.484% (active) | -56.1% (active) | 12.2% | -89% (active) | -44.4% (active) | -12.1% (active) | -78.1% (active) | -43.8% (active) | -91% (active) | 5.6% (active) | – |
